This is part of a sample that, as a whole, favours compounds with a hit. Of some 83,000 tested, about 20% had one in any assay.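 Results are percent growth after 48 hours of single-concentration exposure. 100 means growth as in untreated cells, lower positive values show inhibition; negative values down to -100 show cell death.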 Activity calls are given as the source filed them. How the source made its calls: active means growth percent below 10; inactive means the rest.
Legend:
Experiment in all cases: NCI-60 one-dose screen, 48 h (100 = growth as untreated, 0 = no growth, -100 = all killed)
Conditions in all cases: 10 µM unless noted
SR leukemia = system: SR leukemia
RPMI-8226 leukemia = system: RPMI-8226 leukemia
OVCAR-8 ovarian = system: OVCAR-8 ovarian
OVCAR-5 ovarian = system: OVCAR-5 ovarian
OVCAR-4 ovarian = system: OVCAR-4 ovarian
SK-OV-3 ovarian = system: SK-OV-3 ovarian
IGROV1 ovarian = system: IGROV1 ovarian
OVCAR-3 ovarian = system: OVCAR-3 ovarian
HS 578T breast = system: HS 578T breast
NCI/ADR-RES ovarian = system: NCI/ADR-RES ovarian

Measured: growth

Cc1ccc2c(c1)C(=O)C(c1c(-c3[nH]c(=O)c4ccc(C)cc4c3O)c(O)c3ccccc3c1O)=NC2=O
inactive: SR leukemia 23.1% | RPMI-8226 leukemia 32.8% | OVCAR-8 ovarian 14.4% | OVCAR-5 ovarian 66.4% | OVCAR-4 ovarian 25.2% | SK-OV-3 ovarian 44% | HS 578T breast 32.4% | NCI/ADR-RES ovarian 14.9%
active: IGROV1 ovarian 6.46% | OVCAR-3 ovarian -38.7%

C=C1C(=O)O[C@H]2[C@H]1CC/C(Cn1cc(-c3ccc(N)cc3)nn1)=C\CC[C@@]1(C)O[C@@H]21
active: SR leukemia 7.69% | RPMI-8226 leukemia -8.22% | OVCAR-8 ovarian -5.97% | OVCAR-3 ovarian -30.7%
inactive: OVCAR-5 ovarian 38.4% | OVCAR-4 ovarian 13.6% | SK-OV-3 ovarian 83.8% | IGROV1 ovarian 18.4% | HS 578T breast 62.4% | NCI/ADR-RES ovarian 69.8%

CC/C=C\C/C=C\C[C@H](O)C/C=C1/C(=O)C=C[C@H]1C/C=C\CCC(=O)OC
inactive: OVCAR-8 ovarian 15.3% [8.25 µM] | OVCAR-5 ovarian 71.1% [8.25 µM] | OVCAR-4 ovarian 43.3% [8.25 µM] | SK-OV-3 ovarian 85.6% [8.25 µM] | IGROV1 ovarian 37.3% [8.25 µM] | HS 578T breast 69.1% [8.25 µM] | NCI/ADR-RES ovarian 39.8% [8.25 µM]
active: SR leukemia 7.38% [8.25 µM] | RPMI-8226 leukemia 3.22% [8.25 µM] | OVCAR-3 ovarian 4.28% [8.25 µM]

O=C(/C=C/CN1CCOCC1)Nc1cc2c(Nc3cccc(Cl)c3F)ncnc2cc1OCCOC(F)F
inactive: SR leukemia 97.1% | RPMI-8226 leukemia 84.5% | OVCAR-8 ovarian 67.6% | OVCAR-5 ovarian 49.5% | OVCAR-4 ovarian 82.4% | OVCAR-3 ovarian 68.3% | HS 578T breast 64.9% | NCI/ADR-RES ovarian 60.9%
active: SK-OV-3 ovarian 9.17% | IGROV1 ovarian 6.79%

O=C(Nc1ccc(Br)c(Cl)c1)c1cc(F)ccc1O
active: SR leukemia 0.366% | RPMI-8226 leukemia -16.1% | OVCAR-8 ovarian 6.78% | SK-OV-3 ovarian 3.58% | NCI/ADR-RES ovarian 6.11%
inactive: OVCAR-5 ovarian 24.4% | OVCAR-4 ovarian 12.4% | IGROV1 ovarian 16.2% | OVCAR-3 ovarian 12.1% | HS 578T breast 17.4%

Oc1ccc(N=Cc2ccccc2)cc1
active: OVCAR-3 ovarian 7.09%
inactive: SR leukemia 30.9% | RPMI-8226 leukemia 55.4% | OVCAR-8 ovarian 86.8% | OVCAR-5 ovarian 104% | OVCAR-4 ovarian 79.7% | SK-OV-3 ovarian 119% | IGROV1 ovarian 97.1% | HS 578T breast 103% | NCI/ADR-RES ovarian 101%

COc1ccc(N=C2NN=C(c3ccc(F)cc3)CS2)cc1OC
inactive: SR leukemia 53% | RPMI-8226 leukemia 74.4% | OVCAR-8 ovarian 105% | OVCAR-5 ovarian 85.7% | OVCAR-4 ovarian 103% | SK-OV-3 ovarian 104% | OVCAR-3 ovarian 96.6% | HS 578T breast 110% | NCI/ADR-RES ovarian 97.6%
active: IGROV1 ovarian -11.7%

COc1cc(/C=C/C(=O)c2ccccc2O)ccc1OCCCOc1cc2c(cc1OC)C(=O)N1CCC[C@H]1C=N2
active: SR leukemia -13.8% | RPMI-8226 leukemia -21.7% | OVCAR-5 ovarian 0.483% | OVCAR-4 ovarian -2.17% | IGROV1 ovarian -65.8% | OVCAR-3 ovarian -3.51%
inactive: OVCAR-8 ovarian 18.1% | SK-OV-3 ovarian 33.1% | HS 578T breast 37.8% | NCI/ADR-RES ovarian 19.3%

Cc1cnc(NC(=O)C(Cc2ccccc2)NC(=O)c2ccccc2)s1 (stereo not given)
active: RPMI-8226 leukemia -15.7% | IGROV1 ovarian -19.6%
inactive: SR leukemia 41% | OVCAR-8 ovarian 92.6% | OVCAR-5 ovarian 106% | OVCAR-4 ovarian 59.4% | SK-OV-3 ovarian 108% | OVCAR-3 ovarian 83.8% | HS 578T breast 85.8% | NCI/ADR-RES ovarian 65.6%

CCCS(=O)(=O)c1nc(NC2CC2)cc(-c2ccc3c(ccn3C3CC(C)(C)NC(C)(C)C3)c2)n1
inactive: SK-OV-3 ovarian 92.6% | NCI/ADR-RES ovarian 41.5%
active: SR leukemia -14.5% | RPMI-8226 leukemia -32.6% | OVCAR-8 ovarian -52.8% | OVCAR-5 ovarian -15.2% | OVCAR-4 ovarian -70.6% | IGROV1 ovarian -51% | OVCAR-3 ovarian -89.4% | HS 578T breast -11.4%

Clc1ccc(-c2nc(-c3ccco3)cn3ccnc23)cc1
inactive: SR leukemia 63.4% | RPMI-8226 leukemia 52.9% | OVCAR-8 ovarian 49.8% | OVCAR-5 ovarian 87.9% | OVCAR-4 ovarian 41.3% | IGROV1 ovarian 40.7% | OVCAR-3 ovarian 50.7% | HS 578T breast 74% | NCI/ADR-RES ovarian 70.1%
active: SK-OV-3 ovarian -14.7%

CC(C)(C)c1cn2cccc(C(=O)N3CCN(CC(=O)Nc4ccc(Cl)cc4C(=O)c4ccccc4Cl)CC3)c2n1
inactive: SR leukemia 13.2% | RPMI-8226 leukemia 24.1% | OVCAR-8 ovarian 51% | OVCAR-5 ovarian 75.1% | OVCAR-4 ovarian 50.6% | SK-OV-3 ovarian 91.4% | IGROV1 ovarian 51.2% | OVCAR-3 ovarian 75.7% | HS 578T breast 32.2% | NCI/ADR-RES ovarian 39.5%

CCC#CC[C@H]1C/C=C2/C(=O)C=C[C@@H]2C/C=C\CCCC(=O)O1
active: SR leukemia 5.38% | RPMI-8226 leukemia 4.15% | IGROV1 ovarian 7.74% | OVCAR-3 ovarian 6.81%
inactive: OVCAR-8 ovarian 13.6% | OVCAR-5 ovarian 18.4% | OVCAR-4 ovarian 40.1% | SK-OV-3 ovarian 26.5% | HS 578T breast 40.2% | NCI/ADR-RES ovarian 22.7%

COc1ccccc1OCC(=O)Nc1sc2c(c1C(N)=O)CCC2
active: IGROV1 ovarian -10.4%
inactive: SR leukemia 65.2% | RPMI-8226 leukemia 66.2% | OVCAR-8 ovarian 76.9% | OVCAR-5 ovarian 107% | OVCAR-4 ovarian 83.2% | SK-OV-3 ovarian 69.9% | OVCAR-3 ovarian 92.1% | HS 578T breast 55.5% | NCI/ADR-RES ovarian 79.1%
